# Target: T1, Aspartate--tRNA(Asp/Asn) ligase (Mycobacterium tuberculosis (strain ATCC 25618 / H37Rv)) (UniProt P9WFW3)
# T1 sequence (whole entry): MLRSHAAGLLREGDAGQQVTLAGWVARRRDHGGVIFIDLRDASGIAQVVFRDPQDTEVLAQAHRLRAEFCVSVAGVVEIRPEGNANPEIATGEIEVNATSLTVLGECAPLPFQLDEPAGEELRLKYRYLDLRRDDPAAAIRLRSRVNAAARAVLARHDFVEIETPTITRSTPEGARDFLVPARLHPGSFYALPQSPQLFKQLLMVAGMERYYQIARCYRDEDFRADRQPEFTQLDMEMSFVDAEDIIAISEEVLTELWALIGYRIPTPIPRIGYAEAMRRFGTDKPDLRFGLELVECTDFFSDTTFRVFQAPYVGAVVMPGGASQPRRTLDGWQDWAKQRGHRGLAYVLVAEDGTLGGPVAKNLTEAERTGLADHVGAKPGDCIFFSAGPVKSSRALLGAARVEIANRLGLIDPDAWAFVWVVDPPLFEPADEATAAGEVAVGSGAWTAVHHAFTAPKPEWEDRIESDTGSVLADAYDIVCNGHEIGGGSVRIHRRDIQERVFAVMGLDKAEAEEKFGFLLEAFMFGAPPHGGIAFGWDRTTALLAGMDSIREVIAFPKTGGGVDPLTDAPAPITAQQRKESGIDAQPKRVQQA
# Assay: Assay for Asp RNA synthetase-1 from Mycobacterium tuberculosis
# Type: functional
# Set-up: scale not given: in the data most compounds retested in dose-response had high values
# Conditions: 30 µM
row,SMILES,Percent Effect
1,COC(=O)N1CCCN(C(=O)NCc2ccc(Cl)s2)CC1,5.28%
2,CCc1nnsc1C(=O)N1CCCN(Cc2cnn(C)c2)CC1,3.06%
3,CC(C)COC(C)C(=O)N1CCN(S(C)(=O)=O)CC1 (stereo not given),-6.93%
4,Cc1ccc(NC2CCN(C(=O)c3n[nH]c4ccccc34)CC2)nn1,0.985%
5,O=C(NCCC1=CCCCC1)NCc1nnc2n1CCC2,2.5%
6,C1CC(CN2CCO[C@H]3[C@H](OCC4CC4)CC[C@@H]32)CCO1,0.999%
7,Cc1ccccc1Cc1cnc(NC(=O)C2CNC(=O)N2)s1 (stereo not given),6.1%
8,CCOCC1CN(C(=O)c2cccn2C)Cc2cnn(CC3CC3)c21 (stereo not given),5.55%
9,Cc1noc(CCCC(=O)NC(C)c2ccccn2)n1 (stereo not given),-1.28%
10,O=C(NCCNc1ccc(C(F)(F)F)cn1)c1ccc(Br)cc1F,-0.778%
11,Cc1ncc(CNCC2CCCN2c2cccnn2)s1 (stereo not given),0.684%
12,Cn1cc(N2CCCC(NCc3cccc4c3OCCCO4)C2)cn1 (stereo not given),2.49%
13,Cc1cnn(CC2CCCN2Cc2cc(=O)n3cccc(C)c3n2)c1 (stereo not given),3.68%
14,Cc1cnn(CC2CN(CC(=O)N(C)Cc3cccs3)CCO2)c1 (stereo not given),-5.6%
15,O=C(c1ccn(-c2ccccc2Cl)n1)N1CCSCC1,1.45%
16,Nc1nc2c(c(=O)[nH]1)CCN(C(=O)c1cccc3nccnc13)C2,6.9%
17,O=C(Cc1cn2ccsc2n1)N1CCCC(n2cncn2)C1 (stereo not given),-0.0111%
18,CC(C)N(C)Cc1cn2c(n1)CN(C(=O)Cc1ccsc1)CC2,2.92%
19,CN1CCN(C(=O)[C@H]2C[C@@H]3CCN(c4ncc(F)cn4)C[C@@H]3O2)CC1,-1.43%
20,O=C(CCCn1cncn1)NC1(c2ccccc2)CCC1,10.9%

# Reference: ChEMBL document CHEMBL3988442, “University of Dundee, Small-Polar-MMV Screening Library” (2021)
